This note sets out measurements from PubChem BioAssay (NCI).

Holding throughout (assay): NCI-60 one-dose screen, 48 h (100 = growth as untreated, 0 = no growth, -100 = all killed)
What all share (details): 10 µM unless noted

The subject of test [1] is T-47D breast.
For test [2], the system named is BT-549 breast.
Test [3] relates to MDA-MB-435 melanoma.
Test [4] relates to SW-620 colon.
Test [5] has as its system MCF7 breast.
Test [6] deals with HCT-116 colon.
For test [7], the system named is HCC-2998 colon.
In test [8] the test system is KM12 colon.

The panel holds about 83,000 compounds, 20% with a hit somewhere; the sample as a whole holds those more often.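 Compound tested at a single concentration for 48 hours in 96-well plates; a percent growth value below 10 was scored as active.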 Values without a mark were called inactive. Active and inactive are the calls of the source.

For `CCC12CCC[N+]3([O-])CCC4(C(=Nc5ccccc54)C(O)(C(=O)OC)C1)C23` (stereo unspecified), the growth in test [1] is 94.8%; in test [2], 102%; in test [3] it was 112%; in test [4], 95.4%; in test [5] it was 116%; in test [6], 94.5%. Besides, the growth in test [7] was 97.8%; in test [8], 99.6%.

In the case of `CCCCCCCCCCCCCCCCCCOc1ccccc1CCCOP(=O)(O)OCC[N+](C)(C)C`, the growth in test [1] was 87.8%; in test [2], 77.4%; in test [3], 91.6%; in test [4], 69.2%; in test [5], 60.5%; in test [6] it was 44.9%. In addition, the growth in test [7] was 50.9%; in test [8], 13.2%.

For the compound `CCc1ccccc1-n1c(N)c(C#N)c(-c2ccc(Cl)cc2)c(C#N)c1=O`, the growth in test [1] was 101%; in test [2] it was 173%; in test [3], 119%; in test [4] it was 102%; in test [5], 103%; in test [6] it was 103%. The growth in test [7] was 107%; in test [8], 95.8%.

Consider `CN1CCN(Cc2ccc(NC(=O)c3cncc(C#Cc4cnccc4C#N)c3)cc2C(F)(F)F)CC1`, for which the growth was 93.5% in test [1]; 76.5% in test [2]; 42% in test [3]; 50.7% in test [4]; 42.5% in test [5]; 24% in test [6]. Also, the growth in test [7] is 50.8%; in test [8] it was 22.3%.

For `Cc1cc2nc3ccc(N=Nc4ccc(N(C)C)cc4)cc3n(-c3ccccc3)c-2cc1=N`, the growth in test [1] was -57.2% (active); in test [2], -82.2% (active); in test [3], -97.5% (active); in test [4], -88.9% (active); in test [5] it was -65.1% (active); in test [6], -60.2% (active). In addition, the growth in test [7] is -81.8% (active); in test [8] it was -91.2% (active).

As to `NCCCNc1nc2ccccc2c2c(=O)c3cccc(F)c3sc12`, the growth in test [1] was 60.3%; in test [2] it was 91.2%; in test [3], 16.5%; in test [4], -62.5% (active); in test [5], 19.9%; in test [6], -72.5% (active). Moreover, the results for the growth in test [7] and in test [8] were -46% (active) and 4% (active), respectively.

On to `O=c1c2cc(F)ccc2sc2c(NCCN3CCOCC3)nc3ccccc3c12`, for which the growth in test [1] is 84.9%; in test [2], 82.3%; in test [3], 61.2%; in test [4], 42.4%; in test [5] it was 76.9%; in test [6] it was 46.9%. In addition, the growth was 59% in test [7] and 26% in test [8].

`O=C(N=c1oc2ccccc2cc1-c1cc2ccccc2[nH]1)Nc1ccc(Cl)cc1`: the growth was 91.1% in test [1]; 90.7% in test [2]; 104% in test [3]; 95.5% in test [4]; 83.5% in test [5]; 89.2% in test [6]. Also, the growth in test [7] is 99.7%; in test [8], 99.2%.

As for `Nc1nc2ccccc2c2c(=O)c3cc(F)ccc3sc12`, the growth in test [1] was 84.3%; in test [2] it was 106%; in test [3], 98.6%; in test [4] it was 107%; in test [5] it was 34.4%; in test [6], 99.4%. Besides, the growth was 96.6% in test [7] and 99% in test [8].

For the compound `Nc1nc(Cl)cc(=O)n1Cc1ccccc1`, the growth is 83.4% in test [1]; 102% in test [2]; 92.6% in test [3]; 105% in test [4]; 98.1% in test [5]; 95.2% in test [6]. For the same compound, the results for the growth in test [7] and in test [8] were 89.4% and 101%, respectively.

Consider `COc1ccc(S(=O)(=O)n2c3ccccc3n3ncc(-c4nnc(C)o4)c23)cc1`, for which the growth was 41.8% in test [1]; 49.5% in test [2]; -21.9% (active) in test [3]; 27% in test [4]; 18.9% in test [5]; 18.4% in test [6]. The growth was 17.1% in test [7] and 29.8% in test [8].

Turning to `COc1ccc(N2C(=O)C(Oc3ccccc3)C2c2ccc(C)cc2)cc1` (stereo unspecified), the growth in test [1] is 96.9%; in test [2], 99.3%; in test [3], 98.7%; in test [4] it was 94.8%; in test [5], 96.3%; in test [6] it was 95.5%. Further, the growth in test [7] is 97.7%; in test [8], 96.2%.

Consider `CS(=O)(=O)N(c1cc(-c2ccc3ncnc(Nc4ccc(F)c(Cl)c4)c3c2)cnc1Cl)S(C)(=O)=O`, for which the growth was -11% (active) in test [1]; 22% in test [2]; 43.8% in test [3]; 46.3% in test [4]; 12% in test [5]; 45.1% in test [6]. Further, the growth in test [7] was 45.1%; in test [8], 67.1%.

In the case of `COc1ccc(S(=O)(=O)n2cc(C3OC(c4cc(OC)c(OC)c(OC)c4)=NN3C(C)=O)c3ccccc32)cc1OC` (stereo unspecified), the growth in test [1] was 54.7%; in test [2], 51.8%; in test [3], 95.4%; in test [4], 97.9%; in test [5] it was 88%; in test [6], 67.7%. In addition, the growth was 105% in test [7] and 137% in test [8].

For `Oc1ccc(CCl)c2cccnc12`, the growth in test [1] was 30.3%; in test [2], 66.7%; in test [3], 84.8%; in test [4], 41.5%; in test [5], 5.57% (active); in test [6], 15.4%. For the same compound, the figures for the growth in test [7] and in test [8] were 91.3% and 82%, respectively.

`C#Cc1cccc(NC(=O)c2ccc(NC(=O)C=C)cc2)c1`: the growth is 55.6% [8.25 µM] in test [1]; 77% [8.25 µM] in test [2]; 65.5% [8.25 µM] in test [3]; 77.9% [8.25 µM] in test [4]; 59% [8.25 µM] in test [5]; 57.4% [8.25 µM] in test [6]. Also, the growth is 101% [8.25 µM] in test [7] and 96.7% [8.25 µM] in test [8].

In the case of `CN1C(=O)CNC(=O)[C@H](NC(=O)c2nc3ccccc3cc2O)CSSC[C@H]1C(=O)NCCCc1nc2ccccc2cc1O`, the growth was 78% in test [1]; 75.8% in test [2]; 44% in test [3]; 48.2% in test [4]; 55.1% in test [5]; 70% in test [6]. The growth was 74.7% in test [7] and 27% in test [8].

Regarding `C#C[C@]1(O)CC[C@H]2[C@@H]3CC=C4c5sc(Nc6ccccc6)nc5CC[C@]4(C)[C@H]3CC[C@@]21C`, the growth is 28.6% in test [1]; 19.9% in test [2]; 34.4% in test [3]; 3.04% (active) in test [4]; 8.14% (active) in test [5]; -33.3% (active) in test [6]. Further, the growth was 45.3% in test [7] and 13.1% in test [8].

Consider `CC1=C(SCCC(=O)OC(C[Se]C2=C(C)C(=O)c3ccccc3C2=O)C(=O)NC(C)(C)C)C(=O)c2ccccc2C1=O` (stereo unspecified), for which the growth in test [1] was -52.9% (active); in test [2], -96.2% (active); in test [3], -86.8% (active); in test [4], -80% (active); in test [5] it was -63.5% (active); in test [6] it was -70.9% (active). Moreover, the growth is -82.8% (active) in test [7] and -94.6% (active) in test [8].

Turning to `O=c1c2cc(C(F)(F)F)ccc2sc2c(NCCCNCCO)nc3ccccc3c12`, the growth in test [1] is -6.02% (active); in test [2], 86.1%; in test [3] it was -73% (active); in test [4], -75.9% (active); in test [5], -59.7% (active); in test [6], -72.8% (active). Further, the values for the growth in test [7] and in test [8] were -89.8% (active) and -67.8% (active), respectively.

On to `COc1c(B(O)O)cc(C)cc1-c1nc2ccc3[nH]ncc3c2c2c1CCCC2`, for which the growth in test [1] was 78.5%; in test [2] it was 24.2%; in test [3], 22.5%; in test [4], 8.73% (active); in test [5] it was 54.6%; in test [6] it was 21.3%. The growth in test [7] was 62.9%; in test [8] it was 30.6%.

Regarding `COc1ccc(/C=C/c2c(C(=O)/C=C/c3ccc(Cl)cc3)c(C)nc3ccccc23)cc1`, the growth was 23.2% in test [1]; 54.5% in test [2]; 2.02% (active) in test [3]; -17% (active) in test [4]; 26.2% in test [5]; -64.6% (active) in test [6]. The growth is -48.6% (active) in test [7] and 30.2% in test [8].

For `CNc1nc2c(s1)C(c1cc(F)ccc1F)CC(=O)N2` (stereo unspecified), the growth in test [1] is 63.6%; in test [2], 80.5%; in test [3] it was -51.6% (active); in test [4], 30.9%; in test [5], 36.5%; in test [6], 53.5%. Further, the growth in test [7] is 88.1%; in test [8] it was 52.9%.

As for `O=c1c2cc(F)ccc2sc2c(N3CCNCC3)nc3ccccc3c12`, the growth in test [1] was 27.9%; in test [2], 90.8%; in test [3], -87.1% (active); in test [4], -87.1% (active); in test [5], -74.1% (active); in test [6] it was -46.3% (active). The values for the growth in test [7] and in test [8] were -92.1% (active) and -82.4% (active), respectively.

For the compound `NCCOc1ncccc1/C=C1\c2ccccc2-c2ccc(C(F)F)cc21`, the growth in test [1] is 51.5%; in test [2], 87.3%; in test [3], 82.3%; in test [4] it was 38.4%; in test [5] it was 21.6%; in test [6], 42.1%. The growth in test [7] was 24.2%; in test [8], 78.8%.

Consider `O=C(Nc1ccc(OS(=O)(=O)c2ccc(F)cc2)cc1)c1ccc(Cl)cc1`, for which the growth in test [1] was 78.1%; in test [2], 97.4%; in test [3], 117%; in test [4], 108%; in test [5], 92.9%; in test [6], 95.5%. Moreover, the growth is 106% in test [7] and 103% in test [8].

As for `COc1ccc(OC)c(/C=C/c2nnc(Nc3ccccc3)o2)c1`, the growth in test [1] is 80.4%; in test [2] it was 97.1%; in test [3], 89.1%; in test [4] it was 113%; in test [5], 98.3%; in test [6], 103%. For the same compound, the growth in test [7] is 102%; in test [8], 89%.

In the case of `Cc1ccc(/C=N\NC(=O)c2[nH]c3ccc(F)cc3c2-c2ccccc2)cc1`, the growth in test [1] is 75.4%; in test [2] it was 36.8%; in test [3], -13.8% (active); in test [4], 25.7%; in test [5], 15.3%; in test [6], 10.8%. Further, the growth is -24.8% (active) in test [7] and -0.0461% (active) in test [8].

`O=C(O)C(c1ccccc1)N1C(=O)CSC1=S` (stereo unspecified): the growth in test [1] is 97.7%; in test [2], 94.2%; in test [3], 99.5%; in test [4] it was 103%; in test [5], 93.8%; in test [6], 102%. Besides, the growth in test [7] is 112%; in test [8], 102%.

As to `O=C(Nn1c(NCC(=O)N2c3ccccc3Sc3ccccc32)nnc1-c1ccc(O)cc1)c1ccccc1`, the growth in test [1] was 98.9%; in test [2], 98.4%; in test [3], 102%; in test [4] it was 105%; in test [5], 108%; in test [6], 91.7%. Besides, the growth in test [7] was 91.9%; in test [8], 104%.

In the case of `CCOC(=O)c1nc(Nc2ccc(C(C)=O)cc2)sc1C`, the growth is 93% in test [1]; 106% in test [2]; 100% in test [3]; 101% in test [4]; 92.9% in test [5]; 99.8% in test [6]. For the same compound, the values for the growth in test [7] and in test [8] were 114% and 101%, respectively.

As for `O=C(Nc1ccc(I)cc1F)c1cc(I)ccc1O`, the growth is -0.561% (active) in test [1]; -9.42% (active) in test [2]; 2.77% (active) in test [3]; 10.8% in test [4]; 3.31% (active) in test [5]; 5.17% (active) in test [6]. The growth in test [7] is 17.6%; in test [8], 2.37% (active).
